Compound activity deposited in PubChem BioAssay by National Center for Advancing Translational Sciences (NCATS).
This is one part of a sample in which hits are shown more often than they occur.
Methyltransferases = Primary Screen for Target Class Profiling of Small Molecule Inhibitors of Methyltransferases | purified enzyme, MTase-Glo SAH luminescence; hits give low values | calls only at 40 µM | 3.9% of 25,000 active; call rule not given here
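Each enzyme was assayed with SAM and its substrate. SAH formation detected by MTase-Glo luminescence; single-point 40 uM screen[…].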
Each line names hits and unclear results; the compound was inactive in the other large screens; ! = not confirmed by another sample.

COCCOC1CN(C2CCN(S(C)(=O)=O)CC2)C12CCCCC2 (configuration not stated)	none
COc1cccc(CN2C(=O)c3cc4sccc4n3CC2(C)C(=O)NC2CCCCCC2)c1OC (configuration not stated)	none
Cc1cccc(NC(=O)N2CCn3cccc3C2Cc2ccccc2)c1 (configuration not stated)	none
CSc1cccc(N2C(=O)c3cc(-c4cccs4)nn3CC2(C)C(=O)NC2CCCCC2)c1 (configuration not stated)	none
COc1ccccc1CNC(=O)C1(C)Cn2nc(-c3ccccc3)cc2C(=O)N1c1cccc(Cl)c1 (configuration not stated)	none
Cc1cccc(NC(=O)c2cc3n(n2)CC(C)(C(=O)NC2CCCCC2)N(C)C3=O)c1C (configuration not stated)	none
CC(C)=C/C=C\[C@H](C)[C@H]1CC[C@]2(C)C[C@@H]3C(C)=CC(=O)C3/C(CO)=C\C[C@@H]12 (some centres not stated)	none
COC(=O)c1ncn2c1C(=O)N(Cc1cccc(Br)c1)C(C)(C(=O)NC1CCCC1)C2 (configuration not stated)	none
COc1c(O)cc2c(c1O)[C@@H]1O[C@H](CO)[C@@H](O)[C@H](O)[C@H]1OC2=O	Methyltransferases active
COc1ccc(C2(O)CCC(N3CC[C@@H](NC(=O)CNC(=O)c4cccc(C(F)(F)F)c4)C3)CC2)cn1 (some centres not stated)	Methyltransferases active
NC(Cc1c[nH]c2ccccc12)C(=O)O (configuration not stated)	none
CN1CCN(CCCN2c3ccccc3Sc3ccc(Cl)cc32)CC1	none
CCCn1c(=O)c2cc(Cl)ccc2n2c(SCC(=O)NCc3ccc(Cl)cc3)nnc12	none
CCOC(=O)c1ccc(Nc2ncnc3ccc(Br)cc23)cc1	none
CCN(CC)c1nc2c(-c3cccc(F)c3)nnn2c2ccccc12	none
COc1ccc(CN2C(=O)c3cc4sccc4n3CC2(C)C(=O)NC2CCC(C)CC2)cc1OC (configuration not stated)	Methyltransferases active
Cc1cccc(NC(=O)Cn2c(=O)oc3cc(S(=O)(=O)NCc4ccccc4)ccc32)c1	none
COc1cc(C2Oc3c(OC)cc(CCCO[C@@H]4O[C@H](CO)[C@@H](O)[C@H](O)[C@H]4O)cc3C2CO)ccc1O (some centres not stated)	Methyltransferases active
COc1cc(/C=C/c2cc(O)cc(O[C@@H]3O[C@H](CO)[C@@H](O)[C@H](O)[C@H]3O)c2)ccc1O	Methyltransferases active
O=C(CCc1nnc2n(CCc3ccccc3)c(=O)c3ccccc3n12)N1CCN(c2ccccc2F)CC1	none
CC(C)N(CCC(=O)c1ccc2ccccc2c1)Cc1ccccc1	Methyltransferases active!
Nc1cccc(-c2cc3c(Oc4cccc(O)c4)ncnc3[nH]2)c1	Methyltransferases active
Cc1ccc(Cn2c(=O)c3ccc(C(=O)NC(C)C)cc3n3c(=O)n(Cc4cccc(C)c4)nc23)cc1	none
COc1cc(/C=C/C(=O)OCC2OC(OC3(CO)OC(CO)C(O)C3O)C(O)C(O)C2O)ccc1O (configuration not stated)	Methyltransferases active
Cc1ccc(C#N)c(-c2cc(NCc3cccnc3)nc3[nH]ccc23)n1	none
COc1ccc(-c2cc3n(n2)CC(C)(C(=O)NCc2ccccc2)N(c2cccc(Cl)c2C)C3=O)cc1 (configuration not stated)	none
Cc1ccc(NC(=O)Cn2nc3n(Cc4ccc(F)cc4)c(=O)c4ccccc4n3c2=O)cc1C	none
O=C1Nc2ccc(I)cc2/C1=C/c1cc(Br)c(O)c(Br)c1	Methyltransferases active
Cn1c2c(c3ccccc31)C(C(=O)NCc1ccc(F)cc1)N(c1cccc(Cl)c1)C(=O)CS2 (configuration not stated)	none
O=C(Cc1ccccn1)N1CCCC(C(=O)N2CCC(N3CCCC3=O)CC2)C1 (configuration not stated)	none
CC1CCC/C=C/C(=O)c2c(O)cc(O)cc2CC(=O)O1 (configuration not stated)	none
CC(C)C(=O)O[C@@H]1[C@@H](O)[C@@H](O[C@H]2O[C@H](CO)[C@@H](O)[C@H](O)[C@H]2O)O[C@H](CO)[C@H]1O	none
CC1(C)CC[C@]2(C(=O)O[C@@H]3O[C@H](CO)[C@@H](O)[C@H](O)[C@H]3O)CC[C@]3(C)C(=CCC4[C@@]5(C)CC[C@H](O[C@@H]6O[C@H](C(=O)O)[C@@H](O)[C@H](O)[C@H]6O)C(C)(C)C5CC[C@]43C)C2C1 (some centres not stated)	none
COc1ccc(C(=O)Cn2nc3n(Cc4ccc(F)cc4)c(=O)c4ccccc4n3c2=O)cc1	none
Cc1ccc(CN2C(=O)c3ccc(-c4ccco4)n3CC2(C)C(=O)NCc2ccccc2)cc1 (configuration not stated)	none
